# D1 potentiator: human D1 dopamine receptor positive modulation | HEK293 TREx D1 cells, calcium flux, dopamine EC20 potentiation | hit rate 0.036% among 360,000 | P21728 | potentiation, % at 10 µM; in the data active = potentiation above about 30%; also: 0% is about no effect
# Target sequence (P21728 whole entry, looked up): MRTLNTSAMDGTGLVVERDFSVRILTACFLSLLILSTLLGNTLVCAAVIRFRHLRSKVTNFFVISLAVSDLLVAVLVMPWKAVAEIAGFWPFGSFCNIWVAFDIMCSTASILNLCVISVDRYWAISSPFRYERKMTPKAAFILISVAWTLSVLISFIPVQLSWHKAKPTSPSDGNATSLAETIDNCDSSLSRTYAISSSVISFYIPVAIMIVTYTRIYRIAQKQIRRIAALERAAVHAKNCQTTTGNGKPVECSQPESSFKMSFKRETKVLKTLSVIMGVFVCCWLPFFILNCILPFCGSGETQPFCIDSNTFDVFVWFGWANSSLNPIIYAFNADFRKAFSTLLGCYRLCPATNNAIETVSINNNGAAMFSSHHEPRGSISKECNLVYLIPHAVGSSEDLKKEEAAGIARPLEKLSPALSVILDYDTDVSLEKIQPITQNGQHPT
# DRD3 agonist: agonists of human D3 dopamine receptor | D3R DiscoveRx beta-arrestin cells, luminescence, 90 min | max activation, % | hit rate 0.58% among 410,000 | AID 652048; in the data active = max activation above about 30%; also: 0% is about no effect
#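 Agonist-mode cell screen: cells plated at 1500/well and incubated overnight at 37 °C, then exposed to library compounds for 90 min at 37 °C. Detection reagent was added for 30–60 min at room temperature, and luminescence was read.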
# DRD3 antagonist: D3 dopamine receptor (human) antagonism; P35462; D3R cells, DiscoveRx beta-arrestin luminescence, antagonist mode; active compounds read low; max response, negative = inhibition, %; hit rate 2.5% among 360,000; AID 652054; in the data active = max response below about -50%; inconclusive = no clear call, values can overlap the other calls; also: % is scaled to controls: 0 for no effect and ±100 for the full control effect
#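 Cells plated overnight at 1500 cells/well, then exposed to library compounds with dopamine controls for 90 minutes at 37 degrees C. DiscoveRx reagent added for 30–60 minutes at room temperature; luminescence read, quantitative HTS format.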
# D1 antagonist: antagonists of human D1 dopamine receptor | P21728 | HEK293 TREx D1 cells, calcium flux, dopamine EC80; active compounds read low | activity change, negative = inhibition, % at 10 µM | hit rate 3.2% among 360,000; in the data active = activity change below about -30%; also: % is scaled to controls: 0 for no effect and ±100 for the full control effect
#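 Tetracycline-induced HEK293 T-REx cells with force-coupled D1 receptor were loaded with a no-wash calcium dye. Compound was added after a 10 s baseline and read kinetically for 180 s; EC80 dopamine was then added and calcium flux followed another 180 s.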
# D1 ag: agonists of human D1 dopamine receptor; hit rate 1% among 360,000; HEK293 T-REx D1 cells, calcium flux, agonist mode; activation, % at 2 µM; P21728; in the data active = activation above about 30%; also: 0% is about no effect
#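 Tetracycline-induced HEK293 TREx D1 cells, force-coupled to calcium signalling, were dye-loaded with a no-wash calcium kit. Compound was pin-added after a 10 s baseline. Fluorescence was read kinetically at 1 cycle/s for 180 s, with calcium rises flagged as agonism.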
# * marks the source's active call; other numbers are inactive results; ? = inconclusive; · = no result shown; ! = repeats disagree. Most compounds without a hit are left out; they make up all but 6.1% or so of the library.
SMILES,D1 potentiator,DRD3 agonist,DRD3 antagonist,D1 antagonist,D1 ag
CC(=O)O/C(=C1\CC2C3CC=C4CC(OC(C)=O)CCC4(C)C3CCC2(C)C1=O)C(F)(F)F (stereo not given),·,-8,-70*,·,·
O=C1CN=C(c2ccccc2Cl)c2cc(Cl)ccc2N1Cc1cccc(Cl)c1,-5,-7,·,-24,7
N#CC1c2ccccc2-n2nncc2CN1Cc1cc(Cl)cc(Cl)c1 (stereo not given),·,-46,-109*,·,·
COc1ccc(-n2c(/C=C\c3ccccc3F)nc3ccccc3c2=O)cc1OC,3,6,·,-7,-5
O=C(O)CCCO,·,7,·,·,·
CCCN1CCC[C@@H](c2cccc(O)c2)C1,-6,21,12,-54*,-2
CCCCCCC(=O)CCCCCC/C=C/C[C@@H](O)[C@H](O)[C@@](N)(CO)C(=O)O,·,2,·,·,·
COc1cc(/C=C/c2nc3ccccc3c(=O)n2-c2cccc(O)c2)ccc1O,-10,8,16,-28,19
CN1CCC(c2c[nH]c3ccc(O)cc23)CC1,·,-1,?,·,·
COc1cccc(C2(O)CCN(Cc3ccncc3)CC2)c1,2,-14,-62*,-1,3
C#CCN1CC(=O)N(COC(=O)C2C(C=C(C)C)C2(C)C)C1=O (stereo not given),·,4,·,·,·
CC1(C)CC(CCNCc2ccc3c(c2)OCO3)(Cc2ccccc2)CCO1 (stereo not given),-2,-11,-24,-2,61*
Cc1ccc(CN2CCN(Cc3ccccc3F)CC2)cc1,-1,-6,?,6,-2
CNC(=O)c1cccn(Cc2cc(C(F)(F)F)cc(C(F)(F)F)c2)c1=O,-1,7,15,1,30*
COc1cc(/C=C/c2nc3ccccc3c(=O)n2-c2ccccc2O)ccc1O,-5,12,3,4,49*
COC(=O)C1=C(c2cccc(OCc3ccccc3)c2)C[C@@H]2CC[C@H]1N2C(=O)NCCCc1ccccc1,-4,0,0,-1,15
COc1cc(CNCCc2c[nH]c3ccccc23)cc(OC)c1OC,·,-1,3,·,·
CN1CCN(CCC(C#N)(c2ccccc2)c2ccccc2)CC1,-1,-1,-80*,4,5
NC(=O)CN1CC(O)CC1=O (stereo not given),·,-11,·,·,·
COc1ccccc1N1CCN(Cc2c(F)cccc2F)CC1,-4,-31,-69*,14,0
CCCCCCN1CCN(c2ccc(Cl)cc2)CC1,-6,-4,?,4,2
CCn1c(O)c(/C=N/NC(=O)c2ccncc2)c(=O)[nH]c1=S,0,-2,-10,-31*,3
CN1CC[C@@]23CCCC[C@@H]2[C@@H]1Cc1ccc(O)cc13,-3,-6,-13,-32*,7
O=[N+]([O-])c1ccc(NC2CCN(Cc3ccccc3)CC2)c2ccncc12,0,-25,-74*,5,1
Clc1cccc(CNCCc2ccc3c(c2)OCO3)c1,-7,-19,?,-3,4
SMILES,D1 potentiator,DRD3 agonist,DRD3 antagonist,D1 antagonist,D1 ag
Cc1ccccc1CCNCc1ccc(Br)cc1,-1,-4,-59*,3,5
COc1ccc(CCNCc2ccc(SC)cc2)cc1,-2,-35,-53*,6,11
OCCCBr,·,6,·,·,·
CNC(=O)OCC[N+](C)(C)C,·,-7,·,·,·
Cc1ccc(N2CCN(CCc3ccccc3)CC2)cc1,-11,-45,-66*,-44*,4
O=c1[nH]c(CN2CC=C(c3ccccc3)CC2)nc2scc(-c3ccccc3)c12,2,68*,-7,5,2
CCN[C@H](C)Cc1cccc(C(F)(F)F)c1,·,-27,·,·,·
COc1ccc(-c2nc(CN3C(=O)CN=C(c4ccccc4Cl)c4cc(Cl)ccc43)c(C)o2)cc1OC,1,9,·,10,1
COc1ccccc1N1CCN(Cc2ccc(Br)cc2)CC1,9,-5,-110*,-29,2
O=C(Nc1ccc(OC(F)(F)F)cc1)c1cccn(Cc2ccccc2Cl)c1=O,0,3,·,-5,1
CN1CCN(C(=O)COc2ccc3ccccc3c2)CC1,-3,-11,-18,0,2
CCOC(=O)C1(CCOc2ccccc2)CCN(Cc2ccc(C)s2)CC1,-3,-16,-50*,7,5
CCc1ccc(OCC(=O)N2CCN(CCc3ccccn3)CC2)cc1,1,-14,·,4,-1
COC(=O)C1=C(C(=O)OC)C2OC1c1cc3ccccc3cc12,·,-16,-58*,·,·
OC[C@@H](O)[C@H]1O[C@@H]2O[C@@H](C(Cl)(Cl)Cl)O[C@@H]2[C@H]1O,·,-7,·,·,·
COc1ccc(OC)c(NC(=O)Cn2cc(C(=O)c3ccccc3F)c3ccccc32)c1,-4,1,·,-33*,3
CN1/C(=C\C=C2C(=O)NC(=S)NC2=O)C(C)(C)c2ccccc21,5,-3,-15,-1,484*
CCOC(=O)[C@]12Cc3cc(OC)ccc3[C@H]1N(C1CCCCC1)C(=O)c1ccccc12,·,-5,-64*,·,·
CC12CN3CC(C)(CN(C1)C3c1cccnc1)C2=O (stereo not given),-6,2,16,15,2
Cc1cc(C)cc(N2C(=O)/C(=C\c3ccc(N4CCN(C)CC4)o3)C(=O)NC2=S)c1,-4,-6,-9,-4,44*
CCOc1ccc(-n2c(O)c(C=Nc3ccc(N(CC)CC)cc3)c(=O)[nH]c2=O)cc1,-4,-30,-6,1,17
COc1cc2c(cc1O)[C@@H]1Cc3ccc(OC)c(O)c3CN1CC2,-7,-89,-100*,-90*,-1
O=C(CCCN1CCC(n2c(=O)[nH]c3ccccc32)CC1)c1ccc(F)cc1,-6,-45,-103*,-44*,0
COc1cc(CNCCc2c[nH]c3ccccc23)cc(OC)c1,-3,-38,-68*,7,8
C[C@H]1[C@H]2Cc3ccc(O)cc3[C@]1(C)CCN2CCc1ccccc1,·,-17,·,·,·
COc1ccccc1N1CCN(Cc2ccccc2F)CC1,-1,-9,-92*,-23,1
